Hit rate of the full screen: of about 320,000 compounds, about 9,100 (2.8%) were called active. Another 3% or so got no clear call; they are omitted. This is one part of a sample in which actives are shown more often than they occur. Values without a mark were called inactive. Calls follow the shape of the dose curve; as a rule, active = well fitted activation curve with a large enough effect; inconclusive = small, poorly fitted or top-dose-only effect; inactive = no such curve, though single readings can be large or run the other way.
Potency is read from the fitted curve at half-maximal effect.

The nature of the assay: qHTS Assay for Rab9 Promoter Activators. Also: nearly all actives have a fitted effect of over 60% in size. As to activation, negative = inhibition: % of control where 0% means no effect. To be noted: Huh7 Rab9 promoter-luciferase reporter, luminescence, 24 h; series mostly up to 9.22 µM; activation, negative = inhibition: at the top concentration. In a few lines: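 Promoter activation is measured as luciferase luminescence in Huh7 cells stably transfected with a Rab9 promoter–luciferase construct, following 24 h compound exposure at 37 °C and 10 min reagent incubation at ambient temperature.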
As to `Cc1nonc1NC(=O)CSc1nc2ccccc2cc1C#N`, the “activation, negative = inhibition” value is -10.5%.
Turning to `NC(=O)COC(=O)/C=C/c1ccc2ccccc2n1`, the “activation, negative = inhibition” value was 1.99%.
Take `CC(C)CN(C(=O)CSc1ncnc2sccc12)C1CCS(=O)(=O)C1` (centres undefined): the “activation, negative = inhibition” value was -0.673%.
Regarding `CN(C)S(=O)(=O)c1ccc2oc(SCC(=O)Nc3ccccc3F)nc2c1`, the Potency was 1410 nM (active).
With `COc1cccc(NC(=O)COC(=O)/C=C/c2ccco2)c1`, the “activation, negative = inhibition” value is -3.31%.
`O=C(NCCc1ccccc1)c1ccc2c(c1)N(Cc1ccccc1)CCS2`: the “activation, negative = inhibition” value was -2.68%.
With `CCN(CC(=O)Nc1c(F)cccc1F)C(=O)c1ccc(-c2ccccc2)cc1`, the “activation, negative = inhibition” value was 6.76%.
As to `CN(C(=O)CC1C(=O)NCCN1Cc1ccc2ccccc2c1)C1CCOCC1` (centres undefined), the “activation, negative = inhibition” value is 10.6%.
In the case of `CC1CCCCC12NC(=O)N(CC(=O)Nc1ccc(S(=O)(=O)Nc3ncccn3)cc1)C2=O` (centres undefined), the “activation, negative = inhibition” value was -4.51%.
Consider `COc1cc(OC)cc(-c2c(-c3cccs3)c3cc(-c4ccc(OC)nc4)ccc3n2C)c1`, for which the “activation, negative = inhibition” value is -5.18%.
Take `COc1ccc(CN(Cc2ccco2)S(=O)(=O)c2ccc(S(=O)(=O)N3CCCC3)cc2)cc1`: the “activation, negative = inhibition” value was -0.878%.
As for `Cc1cccc(NC(=O)Nc2ccc3c(c2)OCO3)n1`, the Potency is 2240 nM (active).
Take `c1c2c(cc3sc(N4CCCCC4)nc13)OCCO2`: the Potency is 355 nM (active).
`Cc1cccc(-n2ncc3c(N4CCc5ccccc54)ncnc32)c1`: the Potency is 2000 nM (active).
As to `CN(C)C(CNC(=O)c1cccc(C#N)c1)c1ccco1` (centres undefined), the “activation, negative = inhibition” value is -2.23%.
With `CCOc1ccc(C(=O)NCC(=O)N2CCN(c3ccc(C(F)(F)F)cn3)CC2)cc1`, the “activation, negative = inhibition” value was -12%.
Regarding `CCOC(=O)c1ccc(NC2Nc3cc(C)nn3S2)cc1` (centres undefined), the “activation, negative = inhibition” value is -8.1%.
Turning to `O=C(Nc1ccc(F)cc1)c1cc2c(s1)CCCC2`, the Potency is 1260 nM (active).
With `COc1ccccc1-n1c(-c2cc(-c3ccco3)[nH]n2)n[nH]c1=S`, the “activation, negative = inhibition” value is -0.896%.
Regarding `CCN(CC(=O)Nc1c(F)cccc1F)C(=O)c1ccc(-c2ccc(C(C)=O)cc2)o1`, the “activation, negative = inhibition” value was -4.82%.
`Cc1[nH][nH]c(=O)c1N=Nc1ccccc1`: the “activation, negative = inhibition” value is 12%.
The same measure, in the same setting: the figure for `CCOc1ccc(NC(=O)CN(C)C(=O)CSc2ccccc2)cc1OCC` is 0.0845%; for `N#Cc1cccc(NC(=O)C2CCCN(C(=O)c3ccc(Cl)cc3)C2)c1` (centres undefined) it is 2.15%.
As to `CN(Cc1ccccc1)C(=O)c1ccc(COc2ccccc2)cc1`, the “activation, negative = inhibition” value is -1.02%.
Consider `COc1cccc(NC(=O)CN(C)CC(=O)c2c(N)n(Cc3ccccc3)c(=O)n(C)c2=O)c1`, for which the “activation, negative = inhibition” value is 1.65%.
The same measure, in the same setting: the figure for `S=C(NNC(=S)NC1CC2C=CC1C2)NC1CC2C=CC1C2` (centres undefined) is 6.58%.
Turning to `CCOc1ccc2cc(C#N)c(SCC(=O)OC)nc2c1`, the Potency was 1580 nM (active).
With `CCc1ccc(OCC(=O)OCC(=O)c2c(N)n(C)c(=O)n(C)c2=O)cc1`, the “activation, negative = inhibition” value was -0.827%.
In the case of `Cc1occc1C(=O)Nc1nnc(-c2ccncc2)s1`, the “activation, negative = inhibition” value is 14.6%.
With `CCOC(=O)c1sc(=NC(=O)/C=C/c2cccs2)n(C)c1C`, the Potency is 2820 nM (active).
In the case of `O=C(COC(=O)c1ccccc1)c1ccc2c(c1)OCCO2`, the Potency was 631 nM (active).
On to `O=c1c2ccccc2ccc2ccc(P(=O)(O)O)cc12`, for which the “activation, negative = inhibition” value was -4.2%.
Regarding `Cn1sc(NC(=O)c2ccccc2)nc1=O`, the “activation, negative = inhibition” value is 16.5%.
Consider `O=C1C=C(c2cccc(Br)c2)C[C@@H](c2ccc(F)cc2)C1`, for which the “activation, negative = inhibition” value was -7.46%.
On the same count and under the same terms, the result for `Cc1ccc(S(=O)(=O)N(C)C)cc1NC(=O)c1ccc(-n2cncn2)c([N+](=O)[O-])c1` reads -2.73%.
Turning to `O=C(Nc1ccccc1)c1ccc2c(c1)OCO2`, the Potency is 2510 nM (active).
Turning to `O=C(Nc1cccc(NC(=O)c2ccccc2[N+](=O)[O-])c1)c1ccccc1Cl`, the “activation, negative = inhibition” value was 3.77%.
As for `COc1ccc(N2CCN(C(=O)c3ccc4c(Cl)c5c(nc4c3)CCCC5)CC2)cc1`, the “activation, negative = inhibition” value is 0.948%.
On the same count and under the same terms, the result for `O=C(Nc1cc(-c2nc3ncccc3o2)ccc1Cl)c1ccco1` reads 13.9%; that for `NC(=O)c1cc2ccccc2o/c1=N/NC(=O)c1cccc(F)c1`, 12.8%.
For the compound `CC(C)C[C@H](NC(=O)[C@H](O)[C@H](N)Cc1ccccc1)C(=O)O`, the “activation, negative = inhibition” value is -1.46% [at 46.1 µM].
The same measure, in the same setting: the result for `Cc1ccc(NC(=O)COC(=O)CN2CCCCCC2=O)c(C)c1` reads -1.3%.
Turning to `O=C(Nc1ccccc1Cl)O/N=C(/c1ccccc1)c1ccccn1`, the “activation, negative = inhibition” value was 9.2%.
Regarding `Cc1ncc(CC(=O)n2cc(C(=O)c3cc(Cl)ccc3O)cn2)s1`, the “activation, negative = inhibition” value is 3%.
On to `CC(CCc1ccccc1)NC(=O)c1cnc(Cl)c(Cl)c1` (centres undefined), for which the activation, negative = inhibition is -1.69% [at 1.84 µM].
With `O=C(/C=C\c1cn(-c2ccccc2)nc1-c1cccs1)N1CCOCC1`, the “activation, negative = inhibition” value was -2.01%.
For the compound `Cc1csc(SCC(=O)N(c2ccccc2)C(C)C)n1`, the “activation, negative = inhibition” value is -4.73%.
For the compound `CC(C)(C)C(=O)Nc1ccc(-c2cn3cccnc3n2)cc1`, the Potency is 3980 nM (active).
For the compound `CCOC(=O)C1CCN(C(=O)c2cccc(S(=O)(=O)N(CC)c3ccccc3)c2)CC1`, the “activation, negative = inhibition” value was -4.21%.
In the case of `COc1ccc(NC(=O)CC2COc3ccccc3O2)c(OC)c1` (centres undefined), the “activation, negative = inhibition” value is 5.83%.
In the case of `Cc1cccc(C)c1OCCN1CCOCC1`, the “activation, negative = inhibition” value was 1.22%.
In the case of `O=C(NCCOc1ccccc1)c1ccccc1`, the Potency was 708 nM (active).
Consider `O=C(N/C(=C\c1ccc([N+](=O)[O-])cc1)C(=O)N1CCOCC1)c1cccc(Br)c1`, for which the “activation, negative = inhibition” value is -1.18%.
Regarding `CCC(=O)c1ccc(OCC(=O)OCC(=O)N2CCc3ccccc3C2)cc1`, the “activation, negative = inhibition” value is -1.46%.
